Screen size: about 5,500 compounds; about 2,000 (36%) were called active. Another 18% or so got no clear call; they are omitted. No stated cut-off is given here; in the data, active means normalized growth mostly below about 0.91 (no sharp cut-off); inconclusive means no clear call, values can overlap the other calls; inactive means mostly above about 0.92. The list shows a part of the results.
Test: chemical genetic growth profiling, strain panel (AID 1159580);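 further: tested at 20 µM; growth read once vehicle control cultures reached saturation at 30 °C; 1 = growth at the plate median or of vehicle wells; lower values mean less growth of the strain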
Details: growth OD

Measured: normalized growth

O=C1OCCN1/N=C\c1ccc([N+](=O)[O-])o1
active: S. cerevisiae deletion strains, locus YLR039C, strain RIC1, active compounds read low 0.657 | S. cerevisiae deletion strains, locus YLR268W, strain sec22, active compounds read low 0.831 | S. cerevisiae deletion strains, locus YML032C, strain rad52, active compounds read low 0.494 | S. cerevisiae deletion strains, locus YMR058W, strain fet3, active compounds read low 0.79 | S. cerevisiae deletion strains, locus YNL153C, strain GIM3, active compounds read low 0.842 | S. cerevisiae deletion strains, locus YNL248C, strain rpa49, active compounds read low 0.84 | S. cerevisiae deletion strains, locus YNL250W, strain rad50, active compounds read low 0.713 | S. cerevisiae deletion strains, locus YNR052C, strain pop2, active compounds read low 0.899 | S. cerevisiae deletion strains, locus YOR184W, strain ser1, active compounds read low 0.862 | S. cerevisiae deletion strains, locus YOR231W, strain MKK1, active compounds read low 0.777 | S. cerevisiae deletion strains, strain wtn01, active compounds read low 0.87
inactive: S. cerevisiae deletion strains, locus YJR075W, strain HOC1, active compounds read low 0.981 | S. cerevisiae deletion strains, locus YKL009W, strain mrt4, active compounds read low 0.915 | S. cerevisiae deletion strains, locus YKL068W, active compounds read low 0.999 | S. cerevisiae deletion strains, locus YKL085W, strain MDH1 (second series), active compounds read low 0.99 | S. cerevisiae deletion strains, locus YKL085W, strain MDH1, active compounds read low 0.99 | S. cerevisiae deletion strains, locus YKL160W, strain elf1, active compounds read low 0.984 | S. cerevisiae deletion strains, locus YKR001C, strain vps1, active compounds read low 0.938 | S. cerevisiae deletion strains, locus YKR026C, strain gcn3, active compounds read low 1 | S. cerevisiae deletion strains, locus YKR091W, strain srl3, active compounds read low 0.997 | S. cerevisiae deletion strains, locus YLL001W, strain dnm1, active compounds read low 0.978 | S. cerevisiae deletion strains, locus YLL026W, active compounds read low 0.988 | S. cerevisiae deletion strains, locus YLL041C, strain sdh2, active compounds read low 1 | S. cerevisiae deletion strains, locus YLR027C, strain aat2, active compounds read low 0.955 | S. cerevisiae deletion strains, locus YLR058C, strain SHM2, active compounds read low 0.967 | S. cerevisiae deletion strains, locus YLR102C, strain apc9, active compounds read low 0.988 | S. cerevisiae deletion strains, locus YLR113W, strain HOG1, active compounds read low 0.869 | S. cerevisiae deletion strains, locus YLR221C, strain rsa3, active compounds read low 0.975 | S. cerevisiae deletion strains, locus YLR258W, strain gsy2, active compounds read low 0.976 | S. cerevisiae deletion strains, locus YLR262C, strain YPT6 (second series), active compounds read low 0.888 | S. cerevisiae deletion strains, locus YLR262C, strain YPT6, active compounds read low 0.683 | S. cerevisiae deletion strains, locus YLR320W, strain mms22, active compounds read low 0.956 | S. cerevisiae deletion strains, locus YLR330W, strain CHS5, active compounds read low 1 | S. cerevisiae deletion strains, locus YLR342W, strain FKS1 (second series), active compounds read low 0.943 | S. cerevisiae deletion strains, locus YLR342W, strain FKS1, active compounds read low 1 | S. cerevisiae deletion strains, locus YLR357W, strain rsc2, active compounds read low 1.03 | S. cerevisiae deletion strains, locus YLR370C, strain arc18, active compounds read low 0.942 | S. cerevisiae deletion strains, locus YLR371W, strain rom2, active compounds read low 0.99 | S. cerevisiae deletion strains, locus YLR384C, strain iki3, active compounds read low 1 | S. cerevisiae deletion strains, locus YLR418C, strain cdc73, active compounds read low 0.847 | S. cerevisiae deletion strains, locus YML016C, strain PPZ1, active compounds read low 0.987 | S. cerevisiae deletion strains, locus YML120C, strain ndi1, active compounds read low 0.965 | S. cerevisiae deletion strains, locus YML124C, strain tub3, active compounds read low 1.01 | S. cerevisiae deletion strains, locus YMR078C, strain ctf18, active compounds read low 0.976 | S. cerevisiae deletion strains, locus YMR125W, strain sto1, active compounds read low 0.93 | S. cerevisiae deletion strains, locus YMR129W, active compounds read low 1 | S. cerevisiae deletion strains, locus YMR205C, strain PFK2, active compounds read low 1.02 | S. cerevisiae deletion strains, locus YMR223W, strain ubp8, active compounds read low 0.91 | S. cerevisiae deletion strains, locus YMR231W, strain pep5, active compounds read low 0.998 | S. cerevisiae deletion strains, locus YMR307W, strain GAS1, active compounds read low 0.761 | S. cerevisiae deletion strains, locus YNL067W, strain RPL9B, active compounds read low 0.97 | S. cerevisiae deletion strains, locus YNL071W, strain lat1, active compounds read low 0.997 | S. cerevisiae deletion strains, locus YNL128W, strain TEP1, active compounds read low 0.997 | S. cerevisiae deletion strains, locus YNL183C, strain NPR1, active compounds read low 0.848 | S. cerevisiae deletion strains, locus YNL209W, strain ssb2, active compounds read low 0.979 | S. cerevisiae deletion strains, locus YNL233W, strain BNI4, active compounds read low 0.987 | S. cerevisiae deletion strains, locus YNL271C, strain bni1, active compounds read low 0.978 | S. cerevisiae deletion strains, locus YNL298W, strain CLA4, active compounds read low 0.95 | S. cerevisiae deletion strains, locus YNL307C, strain MCK1, active compounds read low 0.955 | S. cerevisiae deletion strains, locus YNL322C, strain KRE1 (second series), active compounds read low 0.992 | S. cerevisiae deletion strains, locus YNL322C, strain KRE1, active compounds read low 0.999 | S. cerevisiae deletion strains, locus YNR049C, strain mso1, active compounds read low 1.02 | S. cerevisiae deletion strains, locus YOL006C, strain TOP1, active compounds read low 0.891 | S. cerevisiae deletion strains, locus YOL012C, strain htz1 1.16 | S. cerevisiae deletion strains, locus YOL147C, strain pex11, active compounds read low 0.991 | S. cerevisiae deletion strains, locus YOR001W, strain rrp6, active compounds read low 0.904 | S. cerevisiae deletion strains, locus YOR061W, strain CKA2, active compounds read low 0.988 | S. cerevisiae deletion strains, locus YOR069W, strain VPS5, active compounds read low 0.992 | S. cerevisiae deletion strains, locus YOR070C, strain gyp1, active compounds read low 1.01 | S. cerevisiae deletion strains, locus YOR080W, strain dia2, active compounds read low 0.986 | S. cerevisiae deletion strains, locus YOR083W, strain WHI5, active compounds read low 0.962 | S. cerevisiae deletion strains, locus YOR106W, strain vam3, active compounds read low 0.938 | S. cerevisiae deletion strains, locus YOR136W, strain idh2, active compounds read low 0.959 | S. cerevisiae deletion strains, locus YOR144C, strain elg1, active compounds read low 0.969 | S. cerevisiae deletion strains, locus YOR265W, strain rbl2, active compounds read low 0.997 | S. cerevisiae deletion strains, locus YOR270C, strain vph1, active compounds read low 0.92 | S. cerevisiae deletion strains, locus YOR290C, strain snf2, active compounds read low 0.912 | S. cerevisiae deletion strains, locus YOR316C, strain cot1, active compounds read low 0.999 | S. cerevisiae deletion strains, locus YPL051W, strain arl3, active compounds read low 0.943 | S. cerevisiae deletion strains, locus YPL055C, strain LGE1, active compounds read low 0.882 | S. cerevisiae deletion strains, locus YPL078C, strain atp4, active compounds read low 0.932 | S. cerevisiae deletion strains, locus YPL106C, strain sse1, active compounds read low 0.889 | S. cerevisiae deletion strains, locus YPL240C, strain hsp82, active compounds read low 1.01 | S. cerevisiae deletion strains, locus YPL241C, strain CIN2, active compounds read low 0.988 | S. cerevisiae deletion strains, locus YPL256C, strain CLN2, active compounds read low 0.909 | S. cerevisiae deletion strains, locus YPR119W, strain clb2, active compounds read low 0.989 | S. cerevisiae deletion strains, locus YPR141C, strain kar3, active compounds read low 0.993 | S. cerevisiae deletion strains, locus YPR163C, strain tif3, active compounds read low 0.993 | S. cerevisiae deletion strains, locus YPR167C, strain met16, active compounds read low 0.986 | S. cerevisiae strains, strain wild type, active compounds read low 0.99

— PubChem BioAssay AID1159580 (chemical genetic matrix, 2015)
